# Test results as given in article PMC7862700, “An all-to-all approach to the identification of sequence-specific readers for epigenetic DNA modifications on cytosine”.
# Tests used:
# Assay in all cases: DAPPL (digital affinity profiling via proximity ligation, sequencing); 10 mM Tris-HCl pH 7.5, 50 mM NaCl, 1 mM DTT, 4% glycerol, room temperature, 30 min; GST-TFs on glutathione beads, 16-mer random dsDNA library, 0.1% formaldehyde crosslink after washing; high values mean tight binding
# FLI1 = target: T1, FLI1 (Homo sapiens, UniProt Q01543 1-452); details: protein: recombinant; tags: N-terminal GST; dsDNA, one strand shown
# T1 sequence: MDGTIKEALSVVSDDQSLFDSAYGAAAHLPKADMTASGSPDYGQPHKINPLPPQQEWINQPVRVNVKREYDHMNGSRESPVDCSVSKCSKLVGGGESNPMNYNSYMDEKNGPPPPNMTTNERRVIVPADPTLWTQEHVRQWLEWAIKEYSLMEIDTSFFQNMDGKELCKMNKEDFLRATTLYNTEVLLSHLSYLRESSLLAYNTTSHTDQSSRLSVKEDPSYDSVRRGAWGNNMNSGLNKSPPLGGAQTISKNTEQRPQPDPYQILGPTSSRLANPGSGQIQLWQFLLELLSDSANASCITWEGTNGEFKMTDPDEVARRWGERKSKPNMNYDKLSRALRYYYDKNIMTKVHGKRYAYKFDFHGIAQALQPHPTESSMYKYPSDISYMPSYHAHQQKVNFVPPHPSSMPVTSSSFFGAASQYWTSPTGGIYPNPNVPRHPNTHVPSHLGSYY
# Procedure, shortened: (§1)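 Yeast served to express human transcription factors as GST fusions, which were then captured on glutathione beads and labelled with DNA barcodes. Pooled with a tag-only sample, they were incubated with 200 nmole of a 16-mer random double-stranded DNA library for 30 min at room temperature in Tris/NaCl/DTT/glycerol buffer, washed, crosslinked with 0.1% formaldehyde, ligated by proximity, amplified by PCR and sequenced. Dividing each hexamer's read frequency for a factor by its frequency for the tag-only sample gives the binding signal.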
# ELK1 = target: T2, ELK1 (Homo sapiens, UniProt P19419 1-428); details: protein: recombinant; tags: N-terminal GST; dsDNA, one strand shown
# T2 sequence: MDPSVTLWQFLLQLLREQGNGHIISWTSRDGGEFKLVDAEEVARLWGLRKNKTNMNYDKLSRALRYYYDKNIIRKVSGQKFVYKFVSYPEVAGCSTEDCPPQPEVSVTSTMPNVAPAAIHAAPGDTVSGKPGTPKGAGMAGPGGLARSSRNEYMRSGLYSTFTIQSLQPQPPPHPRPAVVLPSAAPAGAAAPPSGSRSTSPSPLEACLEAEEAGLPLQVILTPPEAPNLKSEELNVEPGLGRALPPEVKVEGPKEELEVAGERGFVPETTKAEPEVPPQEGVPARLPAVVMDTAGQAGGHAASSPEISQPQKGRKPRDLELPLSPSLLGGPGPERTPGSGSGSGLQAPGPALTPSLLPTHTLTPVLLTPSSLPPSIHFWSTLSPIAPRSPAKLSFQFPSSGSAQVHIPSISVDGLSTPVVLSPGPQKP
# Procedure, shortened: as §1
# GABPA = target: T3, GABPA (Homo sapiens, UniProt Q06546 1-454); details: protein: recombinant; tags: N-terminal GST; dsDNA, one strand shown
# T3 sequence: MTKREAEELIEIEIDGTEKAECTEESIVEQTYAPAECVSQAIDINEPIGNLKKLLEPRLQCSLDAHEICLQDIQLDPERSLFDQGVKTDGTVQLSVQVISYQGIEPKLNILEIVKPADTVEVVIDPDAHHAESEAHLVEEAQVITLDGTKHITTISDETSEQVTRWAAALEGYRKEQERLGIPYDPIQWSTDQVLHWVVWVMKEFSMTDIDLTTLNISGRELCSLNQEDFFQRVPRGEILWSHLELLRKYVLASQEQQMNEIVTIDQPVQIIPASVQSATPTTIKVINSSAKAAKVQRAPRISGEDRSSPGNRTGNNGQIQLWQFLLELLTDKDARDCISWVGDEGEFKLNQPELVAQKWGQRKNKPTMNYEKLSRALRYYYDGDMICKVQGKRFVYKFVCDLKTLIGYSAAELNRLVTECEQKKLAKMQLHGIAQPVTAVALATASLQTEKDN
# Procedure, shortened: as §1
# ERG = target: T4, ERG (Homo sapiens, UniProt P11308 1-479); details: protein: recombinant; tags: N-terminal GST; dsDNA, one strand shown
# T4 sequence: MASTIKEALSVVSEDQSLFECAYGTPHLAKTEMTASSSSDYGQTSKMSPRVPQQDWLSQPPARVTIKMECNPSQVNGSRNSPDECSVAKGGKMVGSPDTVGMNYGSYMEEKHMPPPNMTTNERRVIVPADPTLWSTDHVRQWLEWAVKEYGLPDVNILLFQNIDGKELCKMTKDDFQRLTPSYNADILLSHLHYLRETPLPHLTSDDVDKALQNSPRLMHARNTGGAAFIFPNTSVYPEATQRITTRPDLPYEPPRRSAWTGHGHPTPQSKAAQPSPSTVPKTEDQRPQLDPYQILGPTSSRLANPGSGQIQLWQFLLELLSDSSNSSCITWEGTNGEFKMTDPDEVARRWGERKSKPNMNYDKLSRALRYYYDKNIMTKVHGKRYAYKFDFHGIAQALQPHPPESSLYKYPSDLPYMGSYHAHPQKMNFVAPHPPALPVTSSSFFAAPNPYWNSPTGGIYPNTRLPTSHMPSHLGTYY
# Procedure, shortened: as §1
# ELF1 = ELF1 (Homo sapiens, UniProt P32519 1-619); details: protein: recombinant; tags: N-terminal GST; dsDNA, one strand shown
# ELF1, sequence (P32519 whole entry): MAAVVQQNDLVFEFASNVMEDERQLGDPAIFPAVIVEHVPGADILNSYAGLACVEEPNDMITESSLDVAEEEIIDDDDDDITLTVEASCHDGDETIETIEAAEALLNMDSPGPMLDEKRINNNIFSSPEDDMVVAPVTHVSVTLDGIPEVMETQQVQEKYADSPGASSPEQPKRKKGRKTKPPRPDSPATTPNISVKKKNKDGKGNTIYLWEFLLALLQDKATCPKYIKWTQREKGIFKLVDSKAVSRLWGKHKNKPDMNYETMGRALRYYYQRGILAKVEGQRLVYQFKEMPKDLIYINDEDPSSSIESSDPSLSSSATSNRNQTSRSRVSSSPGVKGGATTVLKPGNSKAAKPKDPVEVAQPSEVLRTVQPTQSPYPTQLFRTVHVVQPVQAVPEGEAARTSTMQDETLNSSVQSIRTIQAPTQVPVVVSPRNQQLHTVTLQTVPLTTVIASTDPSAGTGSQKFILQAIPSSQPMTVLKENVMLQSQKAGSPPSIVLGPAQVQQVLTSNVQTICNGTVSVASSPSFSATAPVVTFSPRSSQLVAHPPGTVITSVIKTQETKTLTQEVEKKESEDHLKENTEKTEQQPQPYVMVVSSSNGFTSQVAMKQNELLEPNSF
# Procedure, shortened: as §1
# EHF = target: T5, EHF (Homo sapiens, UniProt Q9NZC4 1-300); details: protein: recombinant; tags: N-terminal GST; dsDNA, one strand shown
# T5 sequence: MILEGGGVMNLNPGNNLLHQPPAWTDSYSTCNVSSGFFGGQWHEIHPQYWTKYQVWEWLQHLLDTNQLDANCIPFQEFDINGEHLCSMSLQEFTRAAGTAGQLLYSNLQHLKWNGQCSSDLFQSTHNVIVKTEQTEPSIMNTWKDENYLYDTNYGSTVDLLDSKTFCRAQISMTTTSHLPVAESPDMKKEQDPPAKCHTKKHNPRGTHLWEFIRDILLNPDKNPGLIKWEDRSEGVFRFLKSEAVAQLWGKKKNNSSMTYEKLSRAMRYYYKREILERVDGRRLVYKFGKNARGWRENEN
# Procedure, shortened: as §1
# SPI1 = SPI1 (Homo sapiens, UniProt P17947 1-270); details: protein: recombinant; tags: N-terminal GST; dsDNA, one strand shown
# Procedure, shortened: as §1
# SPIB = SPIB (Homo sapiens, UniProt Q01892 1-262); details: protein: recombinant; tags: N-terminal GST; dsDNA, one strand shown
# SPIB, sequence (Q01892 whole entry): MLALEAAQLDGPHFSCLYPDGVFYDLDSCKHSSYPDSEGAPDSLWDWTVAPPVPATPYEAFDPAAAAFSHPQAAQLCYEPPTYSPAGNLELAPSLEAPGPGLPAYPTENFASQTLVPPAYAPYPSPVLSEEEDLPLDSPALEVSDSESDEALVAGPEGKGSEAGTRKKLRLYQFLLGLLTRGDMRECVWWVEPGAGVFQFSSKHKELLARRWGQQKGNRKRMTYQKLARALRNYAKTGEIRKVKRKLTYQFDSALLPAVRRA
# Procedure, shortened: as §1
# ELK3 = target: T6, ELK3 (Homo sapiens, UniProt P41970 1-407); details: protein: recombinant; tags: N-terminal GST; dsDNA, one strand shown
# T6 sequence: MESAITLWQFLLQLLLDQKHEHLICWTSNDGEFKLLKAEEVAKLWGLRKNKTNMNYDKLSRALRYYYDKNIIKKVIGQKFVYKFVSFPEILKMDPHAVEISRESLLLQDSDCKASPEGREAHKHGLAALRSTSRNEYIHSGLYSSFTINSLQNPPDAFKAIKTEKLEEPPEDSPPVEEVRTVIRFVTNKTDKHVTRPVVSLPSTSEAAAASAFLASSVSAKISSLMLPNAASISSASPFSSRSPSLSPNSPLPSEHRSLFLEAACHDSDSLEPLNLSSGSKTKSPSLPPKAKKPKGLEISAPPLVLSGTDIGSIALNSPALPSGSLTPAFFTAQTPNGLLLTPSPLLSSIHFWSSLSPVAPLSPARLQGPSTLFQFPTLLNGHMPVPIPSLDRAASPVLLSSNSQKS
# Procedure, shortened: as §1
# FEV = target: T7, FEV (Homo sapiens, UniProt Q99581 1-238); details: protein: recombinant; tags: N-terminal GST; dsDNA, one strand shown
# T7 sequence: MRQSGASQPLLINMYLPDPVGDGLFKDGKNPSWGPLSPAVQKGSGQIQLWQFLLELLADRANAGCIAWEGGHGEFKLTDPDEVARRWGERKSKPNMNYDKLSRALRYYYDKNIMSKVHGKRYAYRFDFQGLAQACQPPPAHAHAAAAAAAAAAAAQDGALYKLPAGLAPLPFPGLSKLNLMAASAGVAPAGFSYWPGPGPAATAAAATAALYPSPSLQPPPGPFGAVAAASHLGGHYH
# Procedure, shortened: as §1
# ETV5 = ETV5 (Homo sapiens, UniProt P41161 1-510); details: protein: recombinant; tags: N-terminal GST; dsDNA, one strand shown
# ETV5, sequence (P41161 whole entry): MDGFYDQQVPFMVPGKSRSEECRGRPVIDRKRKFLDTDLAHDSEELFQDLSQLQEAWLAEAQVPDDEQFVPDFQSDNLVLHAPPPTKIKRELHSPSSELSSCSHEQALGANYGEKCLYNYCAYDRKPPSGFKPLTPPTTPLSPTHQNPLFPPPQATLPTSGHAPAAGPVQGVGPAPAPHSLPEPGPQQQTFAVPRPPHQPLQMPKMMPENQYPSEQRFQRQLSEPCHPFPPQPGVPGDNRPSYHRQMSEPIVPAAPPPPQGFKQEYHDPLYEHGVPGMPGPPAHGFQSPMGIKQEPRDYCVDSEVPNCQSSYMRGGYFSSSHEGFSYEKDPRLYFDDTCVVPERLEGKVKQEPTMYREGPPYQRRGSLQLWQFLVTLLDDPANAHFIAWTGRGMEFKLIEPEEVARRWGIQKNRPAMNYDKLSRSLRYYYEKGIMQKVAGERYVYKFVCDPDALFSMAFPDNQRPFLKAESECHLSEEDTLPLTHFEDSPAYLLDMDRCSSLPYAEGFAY
# Procedure, shortened: as §1
# HSF1 = HSF1 (Homo sapiens, UniProt Q00613 1-529); details: protein: recombinant; tags: N-terminal GST; chain copies: 3; dsDNA, one strand shown
# HSF1, sequence (Q00613 whole entry): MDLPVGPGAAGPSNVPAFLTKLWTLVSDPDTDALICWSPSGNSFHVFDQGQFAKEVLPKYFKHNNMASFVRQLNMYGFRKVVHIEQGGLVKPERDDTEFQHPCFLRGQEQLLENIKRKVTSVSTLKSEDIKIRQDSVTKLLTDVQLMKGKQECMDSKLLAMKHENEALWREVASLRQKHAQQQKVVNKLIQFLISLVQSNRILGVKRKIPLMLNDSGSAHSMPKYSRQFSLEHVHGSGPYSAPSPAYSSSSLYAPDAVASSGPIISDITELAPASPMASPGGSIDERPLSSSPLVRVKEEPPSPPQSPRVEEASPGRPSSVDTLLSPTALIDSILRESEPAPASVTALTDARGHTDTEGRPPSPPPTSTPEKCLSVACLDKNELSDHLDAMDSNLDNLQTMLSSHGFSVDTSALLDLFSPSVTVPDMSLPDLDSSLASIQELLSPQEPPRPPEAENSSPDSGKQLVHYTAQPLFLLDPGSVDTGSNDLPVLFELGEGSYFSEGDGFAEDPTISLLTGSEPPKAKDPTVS
# Procedure, shortened: as §1
# SPIC = target: T8, SPIC (Homo sapiens, UniProt Q8N5J4 1-248); details: protein: recombinant; tags: N-terminal GST; dsDNA, one strand shown
# T8 sequence: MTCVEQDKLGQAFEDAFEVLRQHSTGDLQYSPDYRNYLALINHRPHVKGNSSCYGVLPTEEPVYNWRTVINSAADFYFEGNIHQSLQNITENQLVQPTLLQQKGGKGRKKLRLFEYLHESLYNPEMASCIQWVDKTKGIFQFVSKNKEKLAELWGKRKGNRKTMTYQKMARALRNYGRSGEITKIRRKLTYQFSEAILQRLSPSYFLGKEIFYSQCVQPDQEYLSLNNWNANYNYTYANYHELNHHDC
# Procedure, shortened: as §1
# ELF4 = ELF4 (Homo sapiens, UniProt Q99607 1-663); details: protein: recombinant; tags: N-terminal GST; dsDNA, one strand shown
# ELF4, sequence (Q99607 whole entry): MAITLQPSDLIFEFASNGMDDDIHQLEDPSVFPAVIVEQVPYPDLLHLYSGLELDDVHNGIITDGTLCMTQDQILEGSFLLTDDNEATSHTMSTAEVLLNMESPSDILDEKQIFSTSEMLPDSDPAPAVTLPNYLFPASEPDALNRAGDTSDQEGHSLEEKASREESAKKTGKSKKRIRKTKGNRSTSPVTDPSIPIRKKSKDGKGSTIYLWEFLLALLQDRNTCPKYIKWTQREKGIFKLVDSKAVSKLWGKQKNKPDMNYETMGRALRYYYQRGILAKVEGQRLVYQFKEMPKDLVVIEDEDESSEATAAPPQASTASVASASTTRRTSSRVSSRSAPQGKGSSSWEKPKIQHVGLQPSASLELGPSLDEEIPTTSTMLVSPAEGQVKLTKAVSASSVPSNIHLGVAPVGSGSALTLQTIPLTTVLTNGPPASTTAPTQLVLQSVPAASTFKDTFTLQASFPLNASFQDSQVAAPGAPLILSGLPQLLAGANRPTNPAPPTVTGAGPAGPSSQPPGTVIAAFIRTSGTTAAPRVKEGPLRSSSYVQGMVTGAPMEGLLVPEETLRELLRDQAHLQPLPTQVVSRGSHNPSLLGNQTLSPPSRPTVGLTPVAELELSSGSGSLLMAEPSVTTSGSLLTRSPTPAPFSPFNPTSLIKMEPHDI
# Procedure, shortened: as §1
# ELK4 = target: T9, ELK4 (Homo sapiens, UniProt P28324-2 1-405); details: protein: recombinant; tags: N-terminal GST; dsDNA, one strand shown
# T9 sequence: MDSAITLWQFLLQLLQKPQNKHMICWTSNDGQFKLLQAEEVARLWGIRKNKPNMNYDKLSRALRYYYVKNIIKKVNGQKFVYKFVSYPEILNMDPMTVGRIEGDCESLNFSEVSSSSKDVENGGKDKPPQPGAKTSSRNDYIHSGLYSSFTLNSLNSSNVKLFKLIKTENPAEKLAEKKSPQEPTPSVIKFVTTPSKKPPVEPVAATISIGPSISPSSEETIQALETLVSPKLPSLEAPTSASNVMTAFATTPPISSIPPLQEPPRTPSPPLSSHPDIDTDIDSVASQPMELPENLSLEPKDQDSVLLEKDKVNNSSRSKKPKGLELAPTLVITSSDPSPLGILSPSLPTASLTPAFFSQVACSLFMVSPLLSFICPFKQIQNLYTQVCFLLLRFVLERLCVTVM
# Procedure, shortened: as §1
# ETV2 = target: T10, ETV2 (Homo sapiens, UniProt O00321 1-342); details: protein: recombinant; tags: N-terminal GST; dsDNA, one strand shown
# T10 sequence: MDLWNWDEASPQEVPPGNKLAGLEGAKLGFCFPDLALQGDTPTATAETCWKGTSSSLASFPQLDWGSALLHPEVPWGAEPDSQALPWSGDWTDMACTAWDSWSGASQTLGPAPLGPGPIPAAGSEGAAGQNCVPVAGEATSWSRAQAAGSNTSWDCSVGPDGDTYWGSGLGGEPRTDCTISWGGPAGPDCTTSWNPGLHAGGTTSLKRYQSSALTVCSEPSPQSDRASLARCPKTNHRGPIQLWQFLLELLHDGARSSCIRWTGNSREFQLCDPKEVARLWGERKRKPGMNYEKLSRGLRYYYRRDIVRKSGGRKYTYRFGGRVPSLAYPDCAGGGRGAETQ
# Procedure, shortened: as §1
# ELF3 = target: T11, ELF3 (Homo sapiens, UniProt P78545 1-371); details: protein: recombinant; tags: N-terminal GST; dsDNA, one strand shown
# T11 sequence: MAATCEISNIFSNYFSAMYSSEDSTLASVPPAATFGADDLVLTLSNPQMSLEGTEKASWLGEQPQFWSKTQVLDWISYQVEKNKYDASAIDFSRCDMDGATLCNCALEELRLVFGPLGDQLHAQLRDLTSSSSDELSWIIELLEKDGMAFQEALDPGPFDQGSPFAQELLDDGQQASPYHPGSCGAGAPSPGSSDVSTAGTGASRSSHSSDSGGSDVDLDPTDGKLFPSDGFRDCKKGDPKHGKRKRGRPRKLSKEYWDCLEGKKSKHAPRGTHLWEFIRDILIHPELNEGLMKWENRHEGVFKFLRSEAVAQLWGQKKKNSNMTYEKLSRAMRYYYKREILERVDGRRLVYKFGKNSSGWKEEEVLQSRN
# Procedure, shortened: as §1
# CRX = CRX (Homo sapiens, UniProt O43186 1-299); details: protein: recombinant; tags: N-terminal GST; dsDNA, one strand shown
# CRX, sequence (O43186 whole entry): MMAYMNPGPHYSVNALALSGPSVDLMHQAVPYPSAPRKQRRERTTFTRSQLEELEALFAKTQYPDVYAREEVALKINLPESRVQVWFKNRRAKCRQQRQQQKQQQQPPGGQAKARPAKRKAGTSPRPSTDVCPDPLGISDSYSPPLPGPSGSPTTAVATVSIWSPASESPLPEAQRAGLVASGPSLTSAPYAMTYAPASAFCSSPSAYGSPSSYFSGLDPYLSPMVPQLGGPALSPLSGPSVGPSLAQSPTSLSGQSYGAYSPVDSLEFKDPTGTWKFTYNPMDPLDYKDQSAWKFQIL
# Procedure, shortened: as §1
# ETV1 = ETV1 (Homo sapiens, UniProt P50549 1-477); details: protein: recombinant; tags: N-terminal GST; dsDNA, one strand shown
# ETV1, sequence (P50549 whole entry): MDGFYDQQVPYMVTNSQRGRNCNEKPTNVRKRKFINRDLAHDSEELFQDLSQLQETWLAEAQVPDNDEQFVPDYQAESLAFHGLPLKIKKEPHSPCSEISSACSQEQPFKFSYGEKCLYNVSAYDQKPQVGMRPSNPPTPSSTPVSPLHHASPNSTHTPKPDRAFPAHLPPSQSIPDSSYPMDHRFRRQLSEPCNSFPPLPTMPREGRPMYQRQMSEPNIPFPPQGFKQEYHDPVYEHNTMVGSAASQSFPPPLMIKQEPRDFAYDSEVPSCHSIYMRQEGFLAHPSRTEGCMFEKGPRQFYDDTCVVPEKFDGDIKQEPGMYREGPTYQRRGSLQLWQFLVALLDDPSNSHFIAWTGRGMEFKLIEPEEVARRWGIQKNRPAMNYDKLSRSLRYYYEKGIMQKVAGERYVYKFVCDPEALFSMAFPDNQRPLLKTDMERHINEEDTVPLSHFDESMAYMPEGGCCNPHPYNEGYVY
# Procedure, shortened: as §1
sequence,measurement,setting,value
TTTACA,binding signal,FLI1,"1.18 fold enrichment (6-mer frequency, TF over GST control)"
same,binding signal,ELK1,"1.19 fold enrichment (6-mer frequency, TF over GST control)"
same,binding signal,GABPA,"1.25 fold enrichment (6-mer frequency, TF over GST control)"
same,binding signal,ERG,"1.23 fold enrichment (6-mer frequency, TF over GST control)"
same,binding signal,ELF1,"1.31 fold enrichment (6-mer frequency, TF over GST control)"
same,binding signal,EHF,"1.31 fold enrichment (6-mer frequency, TF over GST control)"
same,binding signal,SPI1,"1.22 fold enrichment (6-mer frequency, TF over GST control)"
same,binding signal,SPIB,"1.24 fold enrichment (6-mer frequency, TF over GST control)"
same,binding signal,ELK3,"1.25 fold enrichment (6-mer frequency, TF over GST control)"
same,binding signal,FEV,"1.2 fold enrichment (6-mer frequency, TF over GST control)"
same,binding signal,ETV5,"1.19 fold enrichment (6-mer frequency, TF over GST control)"
same,binding signal,HSF1,"1.32 fold enrichment (6-mer frequency, TF over GST control)"
same,binding signal,SPIC,"1.19 fold enrichment (6-mer frequency, TF over GST control)"
same,binding signal,ELF4,"1.26 fold enrichment (6-mer frequency, TF over GST control)"
same,binding signal,ELK4,"1.32 fold enrichment (6-mer frequency, TF over GST control)"
same,binding signal,ETV2,"1.26 fold enrichment (6-mer frequency, TF over GST control)"
same,binding signal,ELF3,"1.4 fold enrichment (6-mer frequency, TF over GST control)"
same,binding signal,CRX,"1.55 fold enrichment (6-mer frequency, TF over GST control)"
same,binding signal,ETV1,"1.3 fold enrichment (6-mer frequency, TF over GST control)"
